# Sampled rows, rich in hits. Any-hit rate of the full collection: about 12%.
# WT yeast gro inh: growth inhibition of WT yeast, mitochondrial fusion screen. mitochondrial fusion phenotypic screen, WT strain. inhibition, % at 10 µM. actives 2.1% (n = 190,000). AID 1362; in the data active = inhibition above about 58%; tested in S. cerevisiae
# Calpain2 inh: blocks pig calpain II enzyme activity. AID 1236. purified calpain II, fluorogenic peptide substrate, 30 min. inhibition, % at 16 µM. actives 0.37% (n = 220,000);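 active = inhibition above about 50%, limit read from the data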
# KCC2 mod: modulates chloride dependent transport by human KCC2; Q9H2X9; KCC2 cells, thallium flux FluoZin-2 fluorescence; B-score of Tl+ flux slope (higher = more flux/activation; lower = inhibition) at 10 µM; actives 2.2% (n = 190,000); AID 1456;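 active = thallium flux slope and its plate-corrected score both differing from the plate sample mean at a set confidence after two filtering rounds, in either direction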;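 note: slope of fluorescence scaled to starting intensity during 10 to 20 s after thallium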
# ROMK primary: modulates human ROMK potassium channel activity | P48048 | Tet-inducible ROMK, thallium flux fluorescence; actives lie on both sides | B-score at 10 µM | actives 2% (n = 130,000);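 active = signal ratio slope over the read window, or its plate-corrected B-score, at least 3 SD from the plate mean, either direction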;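 note: B-score of the F/F0 ratio slope over 7 to 12 s after thallium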
# Target sequence (P48048 whole entry, looked up): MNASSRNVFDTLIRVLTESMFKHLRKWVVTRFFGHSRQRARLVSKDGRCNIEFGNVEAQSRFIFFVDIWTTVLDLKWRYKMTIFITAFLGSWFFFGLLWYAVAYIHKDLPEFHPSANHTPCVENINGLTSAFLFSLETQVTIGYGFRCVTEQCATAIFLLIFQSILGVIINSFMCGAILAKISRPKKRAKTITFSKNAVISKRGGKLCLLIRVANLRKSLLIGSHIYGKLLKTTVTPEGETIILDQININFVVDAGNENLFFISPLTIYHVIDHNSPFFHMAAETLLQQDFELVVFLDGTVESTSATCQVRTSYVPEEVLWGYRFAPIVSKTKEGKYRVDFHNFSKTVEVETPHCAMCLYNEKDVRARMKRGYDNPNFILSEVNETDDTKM
# Lmaj promast: Leishmania major promastigote growth inhibition. Leishmania major promastigotes, resazurin fluorescence viability. inhibition, % at 10 µM. actives 9% (n = 200,000); in the data active = inhibition above about 50%;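 note: promastigotes grown with compound for 44 hours at 28 °C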
# Hits are given with their value; - = inactive; . = no result given.
SMILES,WT yeast gro inh,Calpain2 inh,KCC2 mod,ROMK primary,Lmaj promast
O=C(Nc1c(O)c2ccccc2[nH]c1=O)c1ccco1,.,-,-,.,.
COc1ccc(-c2ccc(=O)n(CC(=O)NC3CCc4ccccc43)n2)cc1OC (stereo not drawn),-,-,.,-,-
Cc1cccc(-n2cnc(C(=O)N/N=C\c3ccc(Br)cc3)c2)n1,-,-,-,.,99
Cc1cc(CSc2ccccc2)ccc1NC(=O)c1ccc(CN2CCOCC2)cc1,-,-,-,-,62.9
O=C1CCC(=O)N1c1ccc(NCc2ccccc2Cl)c([N+](=O)[O-])c1,-,-,-,-,67
CCCOc1ccc(/C=C2\SC(=S)N(CC3CCCO3)C2=O)cc1 (stereo not drawn),-,-,-,-,66
CN(Cc1cc2ccccc2[nH]c1=O)C(=O)COc1ccccc1,.,-,-,.,.
Cc1ccc(Cl)cc1-c1ccc(C=Nc2ccc(N3CCOCC3)cc2)o1,-,-,-,.,-
COc1cc(CN2CCN(c3cccc(Cl)c3)CC2)cc(OC)c1OC,-,-,-,-,88
CC(C)N=c1scc(-c2ccco2)n1/N=C/c1ccc(O)c(O)c1,-,-,-,.,99
COc1ccc(/C=N/Nc2nn3cnnc3c3ccccc23)cc1,.,-,-,.,.
O=C(C[N+]1(CC#Cc2ccccc2)CCCCC1)c1ccc(Cl)cc1,-,-,-,-,52
CCOC(=O)C1=NN(c2ccc(C)cc2)C2(S1)SC(C(C)=O)=C(C)N2c1ccccc1 (stereo not drawn),-,-,-,.,-
OC(c1ccccc1)C1CN(Cc2ccccc2)CCC1(O)c1ccccc1 (stereo not drawn),-,-,-,-,85
Cc1ccc(-c2cc(Cc3ccc(N(C)C)cc3)c(=O)[nH]n2)cc1,.,-,-,-,.
CCN1/C(=C/c2cc[n+](C)cc2)C=Cc2cc(C)ccc21,70.3,-,-,-,100.5
Cc1ccc(C2=NN(S(=O)(=O)c3ccccc3)C(c3ccccc3O)C2)cc1 (stereo not drawn),84,-,-,.,97
CC1CCN(S(=O)(=O)c2ccc(NC(=O)N3c4ccccc4Sc4ccccc43)cc2)CC1,-,-,.,.,61
COc1ccc(/C=N/NC(=O)c2nc(-c3ccccc3)cc(-c3ccccc3)n2)cc1O,-,-,-,-,99
Cn1nc(C(F)(F)F)c(-c2ccc(Br)cc2)c1NC(=O)CSCC(=O)O,.,-,-,-,.
CCOC(=O)C(c1ccccc1)C(Nc1cc(C(F)(F)F)cc(C(F)(F)F)c1)c1ccccn1 (stereo not drawn),.,-,.,.,.
COC(=O)c1c(SCC(=O)Nc2ccc(C)c(C)c2)nc(=O)[nH]c1C,.,-,-,.,.
CC1CCCc2sc3nc(NCc4ccco4)n4ncnc4c3c21 (stereo not drawn),79.0,-,-,.,-
Cc1ccc(OCCOC(=O)Cn2nc(C)c([N+](=O)[O-])c2C)cc1,-,-,-,-,-
COc1cc(C(O)P(=O)(OCC(C)C)c2ccc(N(C)C)cc2)cc(OC)c1OC (stereo not drawn),.,-,-,-,.
SMILES,WT yeast gro inh,Calpain2 inh,KCC2 mod,ROMK primary,Lmaj promast
O=C(CSCc1ccc(Br)cc1)N=Nc1c(O)[nH]c2ccccc12,-,-,9.99,.,-
CCc1sc(/C=C(/C#N)C(N)=S)cc1[N+](=O)[O-],-,-,-,-4.4,-
N#C/C(=C\c1ccc(Cl)cc1)c1nc2ncccc2[nH]1,-,-,-,-,79
CC1CC(C)CN(c2ncnc3c2cnn3Cc2ccc(Cl)cc2)C1 (stereo not drawn),76,-,.,-,-
CN1CCN(C(=O)C2=C[C@H](C(C)(C)C)C[C@H](OCCCCO)O2)CC1,-,-,-,.,-
CCN(CC)CC(=O)N1c2ccccc2CCc2ccc(NC(=O)c3cc(OC)c(OC)c(OC)c3)cc21,.,-,-,-,.
COC(=O)C1=C(C)Nc2sc(C(N)=O)c(N)c2C1c1ccncc1 (stereo not drawn),-,-,.,-,-
CCC(C)(C)n1nnnc1C(C(C)C)N(Cc1cccnc1)Cc1ccco1 (stereo not drawn),-,-,-,-,-
O=[N+]([O-])c1cccc(/C=N\N=C2c3ccccc3-c3ccccc32)c1O,-,60.7,-,-,74.3
CC(=O)NCCOc1nc(N(C)C)nc(N2CCCCC2)n1,-,-,-,-,-
COc1ccc(C2CC(=O)C3=C(C2)Nc2ccccc2NC3c2coc3ccccc3c2=O)cc1OC (stereo not drawn),-,-,-,-,92.7
CCc1nc(Sc2nnnn2-c2ccccc2)c2c3c(sc2n1)CCCC3,-,-,-,-,98
Cc1ccc(NS(=O)(=O)c2ccc(OCC(=O)Nc3cccc([N+](=O)[O-])c3)c(C)c2)cc1,.,-,-,.,100
O=C(CN1CCCCCCC1)Nc1ccc(Cl)cc1Cl,-,88,-,-,-
CC(C)n1cc(/C=C(\C#N)S(=O)(=O)c2ccccc2)c2ccccc21,-,-,-,-,-
CCC1CCCCN1C(=S)Nc1cccc(S(=O)(=O)N(C)C)c1 (stereo not drawn),-,-,-,-,-
CCOC(=O)c1sc(NC(=O)CSc2n[nH]c(-c3ccc(Cl)cc3Cl)n2)c(C#N)c1C,58,-,.,.,-
Cc1csc(NC(=O)CSc2nnc(Cc3cccn3C)n2CCc2ccccc2)n1,-,-,-,.,51
O=C(Cc1ccc(S(=O)(=O)N2CCCCC2)s1)Nc1cccc2ccccc12,-,-,-,-,-
COc1cccc(N=Nc2c(N)[nH]n3c(=O)c4c(nc23)CCCC4)c1,-,-,-,.,74
O=C(CN1C(=O)c2ccccc2C1=O)Nc1ccccc1C(=O)N1CCCC1,-,-,-,-,-
O=[N+]([O-])c1cc(Br)c(O)c(C=Nc2ccc(N3CCOCC3)cc2)c1,-,-,-,-,-
CC(C)NC(=O)NC(=O)CSc1nnc(COc2ccccc2F)n1C(C)C1CC2CCC1C2 (stereo not drawn),-,-,-,.,51
C(=N\Nc1ccc2ccccc2n1)/c1ccc2c(c1)OCCO2,-,-,-,-,-
CC(CCc1ccccc1)NC(=O)CN1CCN(Cc2ccccc2)C1=O (stereo not drawn),-,-,-,-,-
CCc1cccc(CC)c1NC(=O)CSc1nnc(CCC(=O)O)c(=O)[nH]1,-,-,-,-,-
COC(=O)c1ccc(CN2CCN(C3CCCCC3)C(CCO)C2)cc1 (stereo not drawn),-,-,.,-,54
O=C(CNc1ccc(F)cc1)c1ccccc1,-,-,-,-,83.2
